Sfp PPTase inh: qHTS Assay for Inhibitors of Bacillus subtilis Sfp phosphopantetheinyl transferase (PPTase). 310,000 compounds, 3.5% hits. Biochemical Sfp PPTase activity, qHTS. Potency, µM, most hits filed as inhibitors;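 further: the enzyme is Sfp with the accession as filed and its product quenches rhodamine fluorescence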
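Fluorescence-quenching assay with 15 nM Sfp, 5 uM rhodamine-CoA and 12.5 uM BHQ-2-labelled ybbR peptide in pH 7.6 Hepes/MgCl2 buffer. Enzyme was pre-incubated with compound for 15 min at room temperature. Rate was taken from the 30-min fluorescence change (525/598 nm).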
G9a inh: qHTS Assay for Inhibitors of Histone Lysine Methyltransferase G9a; Histone-lysine N-methyltransferase EHMT2 (Homo sapiens), Q96KQ7; G9a H3K9 monomethylation, AlphaScreen, 2 h; Potency, µM (doses to about 102 µM), most hits filed as inhibitors; 350,000 compounds, 8.8% hits; further: nearly all actives have a fitted effect of over 75% in size
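Readings reflect AlphaScreen signal from monomethyl-H3K9 antibody detection. HMT at 20 nM; substrate b-H3K9 500 nM; cofactor SAM 20 uM; 2 h RT reaction; compounds tested as titrations in qHTS with 15 min preincubation.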
BAZ2B block: qHTS Assay for Inhibitors of BAZ2B | 360,000 compounds, 4.4% hits | AlphaScreen BAZ2B-H3K14Ac peptide displacement | Potency, µM (top dose mostly 114 µM), hits mostly inhibitors; further: nearly all actives have a fitted effect of over 60% in size
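AlphaScreen displacement of biotin-H3(5-23)K14Ac peptide (50 nM final) from BAZ2B (50 nM final) in PBS pH 7.4, 0.01% Tween-20; complex preformed 30 min RT, then compounds (top 110 uM) 30 min RT, beads 20 min dark.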
TDP1 block: qHTS Assay for Inhibitors of Tyrosyl-DNA Phosphodiesterase (TDP1); Tyrosyl-DNA phosphodiesterase 1 (Homo sapiens), Q9NUW8; recombinant TDP1, AlphaScreen DNA substrate cleavage; Potency, µM (highest dose often 130 µM), actives largely listed as inhibitors; 350,000 compounds, 0.28% hits; AID 485290, 2010; further: nearly all actives have a fitted effect of over 40% in size
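Steps: enzyme plus compound, 15 min RT; add biotin/phosphotyrosine-FITC oligonucleotide (15 nM final), react 5 min; add donor/acceptor beads (10 ug/ml final), 10 min; read AlphaScreen. Tdp1 at 1 nM final.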
JMJD2A Tudor: qHTS Assay for Inhibitors of JMJD2A-Tudor Domain; AlphaScreen JMJD2A-Tudor / H3K4me3 peptide binding; Potency, µM (top dose mostly 114 µM), usual class: inhibitors; 390,000 compounds, 4.4% hits; further: nearly all actives have a fitted effect of over 50% in size
Target sequence (O75164 whole entry, looked up, the tested form may be a part): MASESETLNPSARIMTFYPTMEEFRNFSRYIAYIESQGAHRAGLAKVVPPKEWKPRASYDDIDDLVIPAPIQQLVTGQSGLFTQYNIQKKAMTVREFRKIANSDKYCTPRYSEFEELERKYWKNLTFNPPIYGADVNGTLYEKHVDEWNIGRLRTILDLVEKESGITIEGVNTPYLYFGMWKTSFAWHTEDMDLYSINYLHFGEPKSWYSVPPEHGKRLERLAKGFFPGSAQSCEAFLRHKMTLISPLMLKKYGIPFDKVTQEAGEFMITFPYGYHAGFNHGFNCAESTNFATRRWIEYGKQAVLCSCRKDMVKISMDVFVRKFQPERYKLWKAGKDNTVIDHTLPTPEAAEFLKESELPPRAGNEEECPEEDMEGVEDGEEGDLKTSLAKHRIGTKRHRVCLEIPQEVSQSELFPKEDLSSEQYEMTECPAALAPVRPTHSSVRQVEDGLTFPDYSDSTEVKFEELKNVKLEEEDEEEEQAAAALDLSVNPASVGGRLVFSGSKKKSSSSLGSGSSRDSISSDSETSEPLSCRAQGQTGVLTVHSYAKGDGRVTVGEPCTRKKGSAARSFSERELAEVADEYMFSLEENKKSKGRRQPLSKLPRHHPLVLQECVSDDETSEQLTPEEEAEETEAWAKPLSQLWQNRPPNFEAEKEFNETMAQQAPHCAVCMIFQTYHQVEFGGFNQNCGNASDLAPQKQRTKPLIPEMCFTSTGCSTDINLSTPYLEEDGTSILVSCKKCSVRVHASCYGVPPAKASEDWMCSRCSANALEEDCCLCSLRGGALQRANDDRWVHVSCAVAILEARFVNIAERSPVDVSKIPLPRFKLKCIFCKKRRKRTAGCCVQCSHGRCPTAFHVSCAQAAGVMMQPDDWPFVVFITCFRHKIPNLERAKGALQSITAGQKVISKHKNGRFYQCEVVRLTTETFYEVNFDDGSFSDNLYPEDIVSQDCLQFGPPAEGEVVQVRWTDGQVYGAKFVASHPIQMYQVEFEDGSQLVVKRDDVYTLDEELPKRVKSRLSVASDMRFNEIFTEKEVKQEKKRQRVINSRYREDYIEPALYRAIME
HP1b binding inh: HTS for Inhibitors of HP1-beta Chromodomain Interactions with Methylated Histone Tails. 390,000 compounds, 0.56% hits. AlphaScreen HP1-beta / biotin-H3K9me3 peptide binding. Potency, µM (top dose mostly 114 µM), actives largely listed as inhibitors; further: nearly all actives have a fitted effect of over 70% in size
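HP1-beta protein (50 nM final) preincubated 30 min at room temperature with biotinylated H3(1-18)K9me3 peptide (50 nM) in PBS pH 7.4, 0.01% Tween-20, then compound added for 30 min. AlphaScreen streptavidin donor/nickel chelate acceptor beads (10 ug/mL final), 30 min dark, luminescence read.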
A number is an active result; [ ] = another dose, or the depositor's remark. In the library only some 12% were active in any assay of this set; here they are far more common. The call rests on the fitted dose curve; in most records, active means well fitted curve in the direction sought with a large enough effect; inconclusive means small, poorly fitted or top-dose-only effect, or another doubt; inactive means no such curve, though single readings can be large; an effect the other way counts as inactive or inconclusive.

Results for CC1=C(CC(=O)O)c2cc(F)ccc2/C1=C\c1ccc(S(C)(=O)=O)cc1 ?
G9a inh: inactive[12.7 µM]; TDP1 block: inconclusive

How did CC[C@@H]1O[C@]2(C=C[C@@H]1C)C[C@H]1C[C@H](CC=C(C)[C@@H](O[C@@H]3C[C@H](OC)[C@H](O[C@@H]4C[C@H](OC)[C@H](O)[C@H](C)O4)[C@H](C)O3)[C@@H](C)C=CC=C3CO[C@@H]4[C@@H](O)C(C)=C[C@@H](C(=O)O1)[C@]34O)O2 do in these assays?
Sfp PPTase inh: inactive; G9a inh: inactive[21.5 µM]; TDP1 block: inactive

Results for CCOc1ccc(C2N(c3cc(C)on3)C(=O)C3CCCN32)cc1OC (configuration not stated) ?
Sfp PPTase inh: inactive; G9a inh: inconclusive; BAZ2B block: inactive; TDP1 block: inactive; JMJD2A Tudor: 35µM; HP1b binding inh: inconclusive

Results for CCOC(=O)C1(CCc2ccccc2)CCN(C(=O)[C@@H]2C[C@@H](C)NC(=S)N2)CC1 ?
Sfp PPTase inh: inactive; G9a inh: 44.7µM; BAZ2B block: inactive; JMJD2A Tudor: inactive; HP1b binding inh: inactive

Results for CS(=O)(=O)N1CCN(c2ccc([N+](=O)[O-])c(NCCN3CCOCC3)c2)CC1 ?
Sfp PPTase inh: inactive; G9a inh: inactive; BAZ2B block: inactive; TDP1 block: inactive; JMJD2A Tudor: inactive; HP1b binding inh: inactive

Results for CCCCC1=CC2=CC(=O)C(C)(OC(=O)CC)C(=O)C2=CN1CCCCO (configuration not stated) ?
Sfp PPTase inh: inactive; G9a inh: inactive; BAZ2B block: inactive; TDP1 block: inactive[12.3 µM]; JMJD2A Tudor: inactive; HP1b binding inh: inactive

How did NC(N)=N/N=C/c1ccc(OCc2ccccc2Cl)cc1 do in these assays?
Sfp PPTase inh: 50µM; G9a inh: inactive; BAZ2B block: inactive; TDP1 block: inactive; JMJD2A Tudor: inconclusive; HP1b binding inh: inactive

What do the screens show for `Cc1cccc(N2CCN(C(=O)c3ccc(Cl)c(NC4=NC5CS(=O)(=O)CC5S4)c3)CC2C)c1` (configuration not stated)?
Sfp PPTase inh: inactive; G9a inh: inactive; BAZ2B block: inactive; TDP1 block: inactive; JMJD2A Tudor: inactive; HP1b binding inh: inactive

How did O=C(N/N=C\c1ccncc1)c1ccccc1O do in these assays?
Sfp PPTase inh: inactive; G9a inh: inactive; BAZ2B block: inactive; TDP1 block: inactive; JMJD2A Tudor: inactive; HP1b binding inh: inactive

Results for NCCSC1CC(=O)N(c2ccc(Cl)c(Cl)c2)C1=O (configuration not stated) ?
Sfp PPTase inh: inactive; G9a inh: 35µM; BAZ2B block: inconclusive; TDP1 block: inactive; JMJD2A Tudor: inactive; HP1b binding inh: inactive

Results for O=S(=O)(CCOc1ccccc1)N1CCOCC1 ?
Sfp PPTase inh: inactive; G9a inh: 79µM; BAZ2B block: inactive; TDP1 block: inactive; JMJD2A Tudor: inactive; HP1b binding inh: inactive

How did COc1ccc(N(CC(=O)Nc2ccccc2F)S(=O)(=O)c2ccc(C)c([N+](=O)[O-])c2)cc1 do in these assays?
Sfp PPTase inh: inactive; G9a inh: inconclusive; BAZ2B block: inactive; TDP1 block: inactive; JMJD2A Tudor: inactive; HP1b binding inh: inactive

How did Cc1[nH]n(-c2ccccc2)c(=O)c1/C=N/O do in these assays?
Sfp PPTase inh: inactive; BAZ2B block: 50.1µM; TDP1 block: inactive; JMJD2A Tudor: 79.4µM; HP1b binding inh: inactive

What do the screens show for `Cc1ccc(S(=O)(=O)Nc2cc(=O)[nH]c(SCc3ccccc3Cl)n2)cc1`?
Sfp PPTase inh: inactive; G9a inh: inactive; BAZ2B block: inactive; TDP1 block: inactive; JMJD2A Tudor: 56µM; HP1b binding inh: inactive

What do the screens show for `O=C(Cn1nc2c(cc1=O)CCCC2)Nc1ccccc1C(F)(F)F`?
G9a inh: inactive; BAZ2B block: inactive; TDP1 block: inactive; JMJD2A Tudor: inactive; HP1b binding inh: inactive

What do the screens show for `CC(=O)OCON[N+]([O-])=NC1CCCCC1`?
Sfp PPTase inh: inactive; TDP1 block: inactive; JMJD2A Tudor: 20µM; HP1b binding inh: inconclusive

Results for CCN1CCS/C1=C\C=C\C1=[N+](CC)CCS1 ?
Sfp PPTase inh: inactive; G9a inh: 3.16µM; BAZ2B block: inactive; TDP1 block: inactive; JMJD2A Tudor: inactive; HP1b binding inh: inactive

How did Cc1c(C(=O)OCC(=O)NC2CC2)oc2ccc(Br)cc12 do in these assays?
G9a inh: inactive; BAZ2B block: inactive; TDP1 block: inactive; JMJD2A Tudor: inactive; HP1b binding inh: inactive

Results for CCOC(=O)N1C(=O)[C@@](CC)(c2ccccc2)N1C(=O)OCC ?
Sfp PPTase inh: inactive; BAZ2B block: inactive; JMJD2A Tudor: inactive; HP1b binding inh: inactive

How did Cc1cc(C(C)(C)C)nc2[nH]n(-c3ccccc3)c(=O)c12 do in these assays?
Sfp PPTase inh: inactive; G9a inh: inactive; BAZ2B block: inactive; TDP1 block: inactive; JMJD2A Tudor: inactive; HP1b binding inh: inactive

Results for CCOC(=O)/C=C1\CN(Cc2cc(OC)c(OC)c(OC)c2)S(=O)(=O)c2ccc(C(F)(F)F)cc21 ?
Sfp PPTase inh: inactive; G9a inh: 35µM; BAZ2B block: inconclusive; JMJD2A Tudor: inactive; HP1b binding inh: inactive

What do the screens show for `O=C1c2ccccc2C(=O)N1CSc1nnc(Nc2ccccc2F)s1`?
Sfp PPTase inh: inactive; G9a inh: 10µM; BAZ2B block: inactive; TDP1 block: inactive; JMJD2A Tudor: inactive; HP1b binding inh: inactive

How did Cc1ccc(C(=O)NC(=S)NCC2CCCO2)cc1Br (configuration not stated) do in these assays?
Sfp PPTase inh: inactive; G9a inh: 44.7µM; BAZ2B block: inconclusive; TDP1 block: inactive; JMJD2A Tudor: inactive; HP1b binding inh: inactive

What do the screens show for `CC(=O)c1ccc(N2CCN(c3ncnc4onc(-c5ccc(Cl)cc5)c34)CC2)cc1`?
G9a inh: inactive; BAZ2B block: inactive; TDP1 block: inactive; JMJD2A Tudor: inactive; HP1b binding inh: inactive

How did Nc1c(S(=O)(=O)O)cc(Nc2ccc(Cl)cc2)c2c1C(=O)c1ccccc1C2=O do in these assays?
Sfp PPTase inh: 15.8µM; TDP1 block: inactive

Results for COc1ccc(OC)c(NC(=O)Nc2nnc(N3CCC(C)CC3)s2)c1 ?
Sfp PPTase inh: inactive; G9a inh: 50.1µM; BAZ2B block: inconclusive; TDP1 block: inactive; JMJD2A Tudor: inconclusive; HP1b binding inh: inactive

Compound activity: PubChem, National Center for Advancing Translational Sciences (NCATS)
